In the library only some 0.49% were active in any assay of this set; here they are far more common.
EPAC1 antag – EPAC1 (human) antagonism; O95398; EPAC1 GEF assay, Rap1b-BODIPY-GDP exchange fluorescence; Potency, µM (doses to about 115 µM), without a hit: top-dose activity change, negative = inhibition, hits mostly inhibitors; 360,000 tested, 0.14% active;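 further: plate controls were vehicle for no effect and positive control for full effect; nearly all actives have a fitted effect of over 50% in size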
Target sequence (O95398 whole entry, looked up): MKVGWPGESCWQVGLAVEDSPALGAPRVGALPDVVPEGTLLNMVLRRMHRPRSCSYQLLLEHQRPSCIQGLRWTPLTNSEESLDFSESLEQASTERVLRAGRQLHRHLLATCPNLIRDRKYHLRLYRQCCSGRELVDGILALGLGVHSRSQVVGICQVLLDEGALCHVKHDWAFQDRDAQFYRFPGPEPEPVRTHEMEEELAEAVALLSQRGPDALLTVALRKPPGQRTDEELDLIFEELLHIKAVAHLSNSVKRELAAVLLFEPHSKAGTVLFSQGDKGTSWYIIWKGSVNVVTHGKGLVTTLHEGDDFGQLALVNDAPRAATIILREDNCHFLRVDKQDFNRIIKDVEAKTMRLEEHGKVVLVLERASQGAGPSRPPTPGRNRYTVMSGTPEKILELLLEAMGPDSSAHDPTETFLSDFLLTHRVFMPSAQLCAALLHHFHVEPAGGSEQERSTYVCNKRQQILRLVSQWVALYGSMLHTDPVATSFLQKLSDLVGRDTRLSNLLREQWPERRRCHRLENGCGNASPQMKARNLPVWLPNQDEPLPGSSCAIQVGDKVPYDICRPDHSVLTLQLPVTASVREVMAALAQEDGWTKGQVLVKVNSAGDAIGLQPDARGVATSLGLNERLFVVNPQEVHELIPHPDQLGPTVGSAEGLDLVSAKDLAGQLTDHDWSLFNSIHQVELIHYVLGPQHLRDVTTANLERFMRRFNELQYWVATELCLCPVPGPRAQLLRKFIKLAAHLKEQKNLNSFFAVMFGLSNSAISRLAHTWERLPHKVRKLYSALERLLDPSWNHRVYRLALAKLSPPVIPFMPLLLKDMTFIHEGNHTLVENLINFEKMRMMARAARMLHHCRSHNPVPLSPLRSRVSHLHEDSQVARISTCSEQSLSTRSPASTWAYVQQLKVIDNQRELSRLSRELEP
EPAC2 antagonist – antagonists of human EPAC2; AID 720708; Potency, µM (series often up to 114 µM), for inactives: at the top dose activity, negative = inhibition, hits mostly inhibitors; EPAC2 GEF exchange of Rap1B-BODIPY-GDP, fluorescence; 360,000 tested, 0.18% active; further: on the % scale 0 is the no-effect control and ±100 the full control effect; nearly all actives have a fitted effect of over 45% in size
EPAC2 agonist – agonists of human EPAC2 (RAPGEF4); Potency, µM (top dose mostly 154 µM), inactives show at the highest dose activation, most hits filed as activators; EPAC2 activation, biochemical qHTS; response scale: 100% = 6.5 mM cAMP response; 360,000 tested, 0.079% active; further: nearly all actives have a fitted effect of over 50% in size
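Compounds were titrated in qHTS against a Rap1B-BODIPY-GDP (250 nM) complex with EPAC2 (100 nM) and GDP (50 uM). BODIPY-GDP release tracked at 480/540 nm over 30 min at room temperature, normalized to 6.5 mM cAMP.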
EPAC1 agonist – EPAC1 (human) agonism. O95398. EPAC1 agonist qHTS, biochemical assay; response scale: 100% = response to 6.5 mM cAMP. Potency, µM (titrated, usually from 154 µM), for the others: at the highest dose activation, hits mostly activators. 360,000 tested, 0.073% active; further: nearly all actives have a fitted effect of over 60% in size
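Multi-concentration qHTS readout: loss of Rap1B-bound BODIPY-GDP fluorescence driven by 100 nM EPAC1 with excess GDP (50 uM), monitored kinetically at room temperature; agonist response expressed relative to 6.5 mM cAMP.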
USP1 inh – inhibitors of human USP1/UAF1 deubiquitinase. Potency, µM (highest dose often 57.1 µM), without a hit: top-dose activity change, negative = inhibition, hits mostly inhibitors. AID 743255. O94782. recombinant USP1/UAF1, Ub-Rhodamine cleavage fluorescence. 390,000 tested, 0.23% active; further: on the % scale 0 is the no-effect control and ±100 the full control effect; nearly all actives have a fitted effect of over 60% in size
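USP1/UAF1 complex (1 nM) preincubated 15 min at room temperature with compound, then Ub-Rho substrate (150 nM final) added. Kinetic fluorescence at 480/540 nm over 6 reads at 60 s intervals; 50 mM HEPES pH 7.8, 0.5 mM EDTA, 0.1 mg/ml BSA, 1 mM TCEP, 0.01% Tween-20.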
The depositor's hits bear a star; i = inactive; ? = inconclusive; . = no result shown; + = active, no number. The call rests on the fitted dose curve; in most records, active means well fitted curve in the direction sought with a large enough effect; inconclusive means small, poorly fitted or top-dose-only effect, or another doubt; inactive means no such curve, though single readings can be large; an effect the other way counts as inactive or inconclusive. Potency means the concentration at half of the fitted maximal effect.

SMILES	EPAC1 antag	EPAC2 antagonist	EPAC2 agonist	EPAC1 agonist	USP1 inh
CCc1ccccc1NC(=O)c1cccc(NC(=O)/C=C/c2ccco2)c1	8%	10%	4%	3%	-9%
Nc1cccc2c(O)cc(S(=O)(=O)O)cc12	-21%	-30%	?	?	25µM*
Cc1ccc(C(=O)c2oc3ccccc3c2NC(=O)c2nc(S(C)(=O)=O)ncc2Cl)cc1F	.	.	.	.	-26%
CCCC(=O)NC(c1ccc(C(C)C)cc1)c1ccc2cccnc2c1O (configuration not stated)	-7%	0%	-4%	9%	-13%
O=C1c2ccccc2C(=O)c2[nH]c(=O)[nH]c21	7%	-8%	0%	-3%	28µM*
Oc1ccc(N=Cc2ccc(O)c(O)c2)cc1	40µM*	?	5%	21%	7.9µM*
COc1ccc(CCC(=O)NCc2nc3cccnc3n2Cc2ccc(OC)cc2)cc1	.	.	.	.	-4%
CCCCN(C)C(=O)C1CCCN(c2ncnc3onc(C)c23)C1 (configuration not stated)	.	.	.	.	10%
Cc1ccc(NC(=O)CSc2nccn2-c2ccccc2)cc1	.	.	.	.	3%
CC1CCN(C(=O)CSc2nnc(CN3CCOCC3)n2-c2ccccc2)CC1	32µM*	2%	-6%	9%	-1%
O=C(NCc1cccs1)c1ccc(CSc2nc3ccncc3n2Cc2ccccc2F)cc1	.	.	.	.	-21%
O=C1C=CC(=O)c2c(O)c(CO)c(CO)c(O)c21	?	-1%	9%	17%	14µM*
COc1ccc(-c2[nH]c(-c3ccc(SC)cc3)nc2SCC(=O)Nc2nccs2)cc1	71µM*	0%	-1%	3%	-8%
CN1CCc2nc3sc(C(=O)C45CC6CC(CC(C6)C4)C5)c(N)c3cc2C1	-19%	50µM*	?	12%	?
CCC(=O)NC(c1ccc(C)cc1)c1ccc2cccnc2c1O (configuration not stated)	-25%	16µM*	-1%	-6%	-12%
O=C(Nc1ccc(C(=O)O)cc1)/C(=C\C=C\c1ccccc1)NC(=O)c1ccc(Br)cc1	-24%	?	6%	3%	+
Cc1sc2c(c1C)c(=O)n(-c1cccc(C(F)(F)F)c1)c(=O)n2Cc1ccc(F)cc1	.	.	.	.	-16%
Cc1cccc(C(=O)Nc2ccccc2OCc2cc(=O)n3ccccc3n2)c1	.	.	.	.	-24%
COc1ccc(-n2nc(C(=O)N3CCN(c4cccc(C(F)(F)F)c4)CC3)c3c4ccccc4n(C)c3c2=O)cc1Cl	.	.	.	.	-5%
COc1cc(/C=C2/SC(=O)NC2=O)ccc1OC(=O)c1ccco1	-21%	-2%	-5%	-9%	-6%
COc1ccc2ccccc2c1C(O)c1nccn1C (configuration not stated)	59%	72%	100µM*	63µM*	?
CCc1cccc(C)c1NC(=O)c1cc(S(=O)(=O)N2CCCCCC2)cn1C	.	.	.	.	-28%
COc1ccc(NC(=S)Nc2ccc3nc(C)c(C)nc3c2)cc1	-2%	13%	5%	7%	-20%
Cc1ccc(-n2ncc3c(N(C)Cc4ccccc4)ncnc32)cc1	.	.	.	.	-33%
C=CCOc1ccc(/C=C2\SC(=S)N(NS(=O)(=O)c3ccc(C)cc3)C2=O)cc1	50µM*	-26%	-8%	-5%	?
COc1ccc(OC)c(S(=O)(=O)NCCc2csc3nc(-c4ccccc4)nn23)c1	.	.	.	.	-6%
Cc1ccc2c(c1)c1c3n2CCN(C(=O)CN2CCN(C)CC2)C3CCC1 (configuration not stated)	8%	1%	7%	-3%	2%
O=[N+]([O-])c1ccc(C=Nc2cccc3ccccc23)s1	-19%	1%	8%	5%	14µM*
